ALDH1A1 inh: qHTS Assay for Inhibitors of Aldehyde Dehydrogenase 1 (ALDH1A1); Aldehyde dehydrogenase 1A1 (Homo sapiens), P00352; Purified ALDH1A1, NADH fluorescence, propionaldehyde substrate; actives 7.3% (n = 220,000); AID 1030, 2008; Potency, µM (top dose mostly 75.3 µM), for inactives: at the top dose activity, negative = inhibition, most hits filed as inhibitors; active = well fitted inhibition curve with a large enough effect, not every such curve was filed as active; inconclusive = small, poorly fitted or top-dose-only effect, or another doubt; inactive = no such curve, though single readings can be large or run the other way;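 note: plate controls were no enzyme wells and a reference inhibitor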
KDM4E inh: qHTS Assay for Inhibitors of Human Jumonji Domain Containing 2E (JMJD2E). actives 1.6% (n = 230,000). AID 2147, 2009. JMJD2E catalytic domain, FDH-coupled NADH fluorescence (FDH is formaldehyde dehydrogenase). Lysine-specific demethylase 4E (Homo sapiens), B2RXH2. Potency, µM (titrated, usually from 57.1 µM), for the others: at the top dose activity change, negative = inhibition, hits mostly inhibitors; active = well fitted inhibition curve with a large enough effect, not every such curve was filed as active; inconclusive = small, poorly fitted or top-dose-only effect, or another doubt; inactive = no such curve, though single readings can be large or run the other way;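 note: 0% = wells with enzyme and -100% = buffer wells without enzyme; nearly all actives have a fitted effect of over 50% in size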
Tau fibril ThT: qHTS for Inhibitors of Tau Fibril Formation, Thioflavin T Binding | Microtubule-associated protein tau (Homo sapiens), P10636 | recombinant tau K18 P301L, heparin-induced fibrillization, ThT fluorescence | Potency, µM (highest dose often 57.4 µM), without a hit: top-dose activity, negative = inhibition, actives largely listed as inhibitors | actives 2.1% (n = 270,000) | AID 1460, 2008; note: nearly all actives have a fitted effect of over 55% in size
Target sequence (P10636 561-689 P618L limits assumed): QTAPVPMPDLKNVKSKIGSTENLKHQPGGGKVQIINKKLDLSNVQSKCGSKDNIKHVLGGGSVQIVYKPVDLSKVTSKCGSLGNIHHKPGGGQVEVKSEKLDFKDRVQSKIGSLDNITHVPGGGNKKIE
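Tau K18 P301L fragment (15 uM unlabeled plus 0.24 uM Alexa 594-labeled) in 100 mM sodium acetate pH 7 with compound, fibrillization induced by 20 uM heparin for 6 hr at 37 C. Thioflavin T (30 uM) added, fluorescence read after 1 hr (ex 450, em 510 nm).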
HPGD inh: qHTS Assay for Inhibitors of HPGD (15-Hydroxyprostaglandin Dehydrogenase); Potency, µM, for the others: top-dose activity change, negative = inhibition, hits mostly inhibitors; 15-hydroxyprostaglandin dehydrogenase [NAD(+)] (Homo sapiens), P15428; purified HPGD, NADH fluorescence kinetic, PGE2 substrate; AID 894, 2007; actives 4.3% (n = 150,000); active = well fitted inhibition curve with a large enough effect, not every such curve was filed as active; inconclusive = small, poorly fitted or top-dose-only effect, or another doubt; inactive = no such curve, though single readings can be large or run the other way
Target sequence (P15428 whole entry, looked up): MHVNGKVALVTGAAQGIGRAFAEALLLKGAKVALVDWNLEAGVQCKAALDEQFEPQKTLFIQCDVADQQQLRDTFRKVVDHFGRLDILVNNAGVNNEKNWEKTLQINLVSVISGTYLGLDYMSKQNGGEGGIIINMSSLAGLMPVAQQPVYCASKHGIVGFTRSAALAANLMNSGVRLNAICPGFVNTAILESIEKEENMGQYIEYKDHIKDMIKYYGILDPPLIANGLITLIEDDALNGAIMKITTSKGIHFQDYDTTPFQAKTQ
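20 nM HPGD preincubated 15 min at room temperature with compound in 50 mM Tris-HCl pH 8, 0.01% Tween 20. Started with 1 mM NAD+ and 30 uM prostaglandin E2; NADH fluorescence (360/450 nm) read 5 times over 30-s intervals, last minus first.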
Tau fluor cs: Counterscreen qHTS for Inhibitors of Tau Fibril Formation, Fluorescence Polarization; tau K18 P301L Alexa594 fluorescence, heparin fibrillization; Potency, µM (titrated, usually from 57.7 µM), without a hit: top-dose activity change, negative = decrease; actives 0.93% (n = 280,000); note: nearly all actives have a fitted effect of over 55% in size
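Human K18 P301L tau (15 uM unlabeled plus 0.24 uM Alexa 594-labeled, final) in 100 mM sodium acetate pH 7 was mixed with compound and 20 uM heparin and incubated 6 hr at 37 C.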
Tau fibril FP: qHTS for Inhibitors of Tau Fibril Formation, Fluorescence Polarization; K18 P301L tau heparin fibrillization, Alexa594 FP, 6 h; Potency, µM (highest dose often 57.7 µM), inactives show at the highest dose activity, negative = inhibition, hits mostly inhibitors; actives 0.39% (n = 280,000); AID 1468, 2008; Microtubule-associated protein tau (Homo sapiens), P10636; note: nearly all actives have a fitted effect of over 55% in size
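Heparin (20 uM) drove fibril formation of recombinant tau K18 P301L, 15 uM unlabeled with 0.24 uM Alexa 594 label, for 6 hr at 37 C in 100 mM sodium acetate pH 7. Fluorescence polarization (555/632 nm) read 1 hr after 30 uM ThT.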
Active calls of the source: *; [ ] = dose if it differs, or a comment. Rows were chosen to be rich in hits. Some 9.9% of all compounds tested hit in one or more screens of this group. Unless noted, calls come from the whole dose curve; as a rule, active = well fitted curve in the direction sought with a large enough effect; inconclusive = small, poorly fitted or top-dose-only effect, or another doubt; inactive = no such curve, though single readings can be large; an effect the other way counts as inactive or inconclusive. Unless noted, % is set by controls: 0 for no effect and ±100 for the full control effect; potency is the fitted concentration of half-maximal effect.

`CC[C@H](CN(C)C)C(=O)c1ccco1` gave ALDH1A1 inh -3.4%[13.5 µM] and HPGD inh -7.2%.
`O=c1cc(O)n(-c2ccc(F)cc2)c(=S)[nH]1` gave ALDH1A1 inh 3.8%, KDM4E inh -6.8%, Tau fibril ThT 1.4%, HPGD inh 28.2µM*, Tau fluor cs -0.6% and Tau fibril FP 0.6%.
O=C(c1ccc(Cl)cc1)C1CCCN(Cc2ccc(Oc3ncccn3)cc2)C1 (centres undefined) was read as ALDH1A1 inh 28.2µM*, KDM4E inh 8.0%, Tau fibril ThT -4.0%, Tau fluor cs -9.1% and Tau fibril FP -8.2%.
`COc1ccc(NC(=O)C=C(C)C)cc1Cl` gave ALDH1A1 inh -9.4%, KDM4E inh 1.4%, Tau fibril ThT -5.4%, HPGD inh 17.8µM*, Tau fluor cs 2.1% and Tau fibril FP 9.2%.
Screening COc1ccc(NCC(=O)N/N=C/C=C\c2ccccc2)cc1 returned ALDH1A1 inh 9.46µM*, KDM4E inh -3.8%, Tau fibril ThT -0.2%, HPGD inh -21.7%, Tau fluor cs -4.0% and Tau fibril FP 2.8%.
Screening c1ccc(Nc2scc(-c3ccccc3)[n+]2Cc2ccco2)cc1 returned ALDH1A1 inh 10µM*, KDM4E inh -27.7%, Tau fibril ThT inconclusive, Tau fluor cs inconclusive and Tau fibril FP 1.3%.
Screening N#Cc1cccc(NC(=O)C2CCN(c3cnccn3)CC2)c1 returned Tau fibril ThT 3.2%, Tau fluor cs -1.4% and Tau fibril FP 3.9%.
O=C(c1ccco1)N1CCC2(CC1)CN(c1ccccc1)C2 was read as ALDH1A1 inh 14.1µM* and HPGD inh -7.9%.
Screening CC1(C)CC(=O)C(C=NCCN2CCN(C(=O)CC3CCCC3)CC2)=C(O)C1 returned ALDH1A1 inh inconclusive, KDM4E inh -2.0%, Tau fibril ThT -8.1%, HPGD inh -6.3%, Tau fluor cs -5.9% and Tau fibril FP 0.8%.
COc1ccnc(N2CCN(c3cccc(C(F)(F)F)c3)CC2)c1C#N was read as ALDH1A1 inh -1.8%, KDM4E inh -0.6%, Tau fibril ThT -14.7%, HPGD inh -15.8%, Tau fluor cs -14.8% and Tau fibril FP -6.0%.
For CCCN1C(=O)C(Cc2nc3ccccc3c(=O)n2-c2ccccc2)c2ccccc21 (centres undefined) the results were ALDH1A1 inh 8.91µM*, KDM4E inh 7.9%, Tau fibril ThT -9.5%, HPGD inh -1.7%, Tau fluor cs -2.2% and Tau fibril FP 2.2%.
For Cc1nc2ccccc2c(=O)n1NC(=O)c1cccc([N+](=O)[O-])c1 the results were ALDH1A1 inh 3.7%, KDM4E inh -0.6%, Tau fibril ThT 3.5%, Tau fluor cs -0.2% and Tau fibril FP -1.6%.
`CN(C)S(=O)(=O)c1ccc(C(=O)N2CCC(c3nc4ccccc4o3)CC2)cc1` gave ALDH1A1 inh 28.2µM*, KDM4E inh -6.4%, Tau fibril ThT -2.9%, HPGD inh -6.3%, Tau fluor cs 4.3% and Tau fibril FP 1.1%.
